# Test results reported in PubChem BioAssay (NCATS).
# Values joined by “and” are separate entries in the source; they are usually repeats but may differ in a detail not shown here. Equal values may be shown once. Results filed as inconclusive are left out. Active and inactive are the calls of the source. Unless noted, the call rests on the fitted dose curve; in most records, active means well fitted curve in the direction sought with a large enough effect in the repeat runs; inconclusive means weak or mixed curves; inactive means no such curve, though single readings can be large; an effect the other way counts as inactive or inconclusive.
# Assays:
# [1] = molecular target: Cytochrome P450 2D6 (Homo sapiens) (UniProt P10635); assay: Cytochrome P450 family 2 subfamily D member 6 (CYP2D6) small molecule antagonists: luciferase biochemical (cell-free) qHTS assay (AID 1645840); conditions: P450-Glo CYP2D6 enzyme, luciferin luminescence, 1 h; series mostly up to 57.4 µM; further: nearly all actives have a fitted effect of over 55% in size; on activity change, negative = inhibition: on the % scale 0 is the no-effect control and ±100 the full control effect
# Chain of Cytochrome P450 2D6 (Homo sapiens) (P10635 whole entry, looked up): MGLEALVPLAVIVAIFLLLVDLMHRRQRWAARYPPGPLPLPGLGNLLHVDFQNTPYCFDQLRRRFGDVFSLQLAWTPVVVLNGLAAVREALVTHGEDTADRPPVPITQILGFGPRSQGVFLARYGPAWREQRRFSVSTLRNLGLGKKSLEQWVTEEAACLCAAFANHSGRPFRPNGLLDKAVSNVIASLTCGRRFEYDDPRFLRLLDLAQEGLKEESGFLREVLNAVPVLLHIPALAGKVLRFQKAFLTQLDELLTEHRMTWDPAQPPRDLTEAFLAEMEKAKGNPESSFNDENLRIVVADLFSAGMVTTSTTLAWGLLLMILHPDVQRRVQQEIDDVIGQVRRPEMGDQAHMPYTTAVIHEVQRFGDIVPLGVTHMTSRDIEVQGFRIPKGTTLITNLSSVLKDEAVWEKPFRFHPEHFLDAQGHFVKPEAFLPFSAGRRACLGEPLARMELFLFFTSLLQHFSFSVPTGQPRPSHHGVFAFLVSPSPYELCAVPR
# In short: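 P450-Glo CYP2D6 system: proluciferin substrate converted by enzyme to luciferin, read by luminescence proportional to activity. Enzyme-substrate mix with compound 10 min at room temperature, then NADPH regeneration 1 h before detection reagent.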
# [2] = molecular target: Cytochrome P450 2C9 (Homo sapiens) (UniProt P11712); assay: Cytochrome P450 family 2 subfamily C member 9 (CYP2C9) small molecule antagonists: luciferase biochemical (cell-free) qHTS assay (AID 1645842); conditions: P450-Glo CYP2C9 enzyme assay, luciferin luminescence; series mostly up to 57.4 µM; further: nearly all actives have a fitted effect of over 55% in size
# Chain of Cytochrome P450 2C9 (Homo sapiens) (P11712 whole entry, looked up): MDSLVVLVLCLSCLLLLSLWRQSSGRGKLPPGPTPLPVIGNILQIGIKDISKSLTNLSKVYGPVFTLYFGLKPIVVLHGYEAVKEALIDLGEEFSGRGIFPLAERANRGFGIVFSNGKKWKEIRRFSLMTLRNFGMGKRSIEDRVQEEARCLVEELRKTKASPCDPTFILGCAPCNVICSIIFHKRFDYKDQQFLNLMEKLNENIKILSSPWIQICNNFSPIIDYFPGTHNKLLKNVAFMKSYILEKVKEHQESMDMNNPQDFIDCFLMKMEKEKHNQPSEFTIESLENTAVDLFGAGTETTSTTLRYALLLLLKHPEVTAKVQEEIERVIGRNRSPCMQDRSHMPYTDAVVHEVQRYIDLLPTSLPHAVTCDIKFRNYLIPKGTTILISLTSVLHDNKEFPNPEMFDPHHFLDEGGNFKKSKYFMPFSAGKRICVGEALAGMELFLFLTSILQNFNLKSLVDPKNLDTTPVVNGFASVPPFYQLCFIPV
# In short: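 P450-Glo CYP2C9 system: proluciferin substrate with enzyme in mix containing 0.4% BSA, 10 min at room temperature, then NADPH regeneration solution added and incubated 1 h at 37C. Detection reagent stopped reaction; luminescence read after 20 min as RLU.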
# [3] = Primary qHTS for inhibitors of nuclear receptor binding SET domain protein 2 (NSD2) in an isogenic RCH-ACV NSD2 p.E1099K mutant (9B) (AID 1645876; active means well fitted curve in the direction sought with a large enough effect; an effect the other way counts as inactive or inconclusive; further: nearly all actives have a fitted effect of over 70% in size); conditions: RCH-ACV NSD2 E1099K (9B) viability, CellTiter-Glo, 72 h; series mostly up to 44.9 µM
# [4] = Primary qHTS for inhibitors of nuclear receptor binding SET domain protein 2 (NSD2) in an RCH-ACV wild type WT cells (2C) (AID 1645877; active means well fitted curve in the direction sought with a large enough effect; an effect the other way counts as inactive or inconclusive; further: nearly all actives have a fitted effect of over 70% in size); conditions: RCH-ACV (leukaemia line) NSD2 WT (2C) viability, CellTiter-Glo, 72 h; series mostly up to 44.9 µM
# [5] = molecular target: Catechol O-methyltransferase (Homo sapiens) (UniProt P21964); assay: Confirmatory Screen for Target Class Profiling of Small Molecule Inhibitors of Methyltransferases (AID 1745852; calls by dose curve; on activity change, negative = inhibition: on the % scale 0 is the no-effect control and ±100 the full control effect); conditions: MTase-Glo luminescence, SAH detection, recombinant enzyme; measured here: COMT max response; stronger effect = lower value
# Chain of Catechol O-methyltransferase (Homo sapiens) (P21964 whole entry, looked up): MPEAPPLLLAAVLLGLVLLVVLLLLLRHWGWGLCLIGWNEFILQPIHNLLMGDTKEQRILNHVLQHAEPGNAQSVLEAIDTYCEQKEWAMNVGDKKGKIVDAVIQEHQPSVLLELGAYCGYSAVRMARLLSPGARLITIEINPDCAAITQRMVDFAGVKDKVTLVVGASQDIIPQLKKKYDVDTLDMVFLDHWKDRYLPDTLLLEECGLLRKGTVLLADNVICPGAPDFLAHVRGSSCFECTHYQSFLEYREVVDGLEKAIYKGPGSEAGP
# [6] = molecular target: Guanidinoacetate N-methyltransferase (Homo sapiens) (UniProt Q14353); assay: as above; conditions: MTase-Glo luminescence, SAH detection, recombinant enzyme; activity change, negative = inhibition: at 57.3 µM (top of the series) unless noted; series mostly up to 57.3 µM
# [7] = molecular target: Nicotinamide N-methyltransferase (Homo sapiens) (UniProt P40261); assay: as above; conditions: MTase-Glo luminescence, SAH detection, recombinant enzyme; measured here: NNMT max response; stronger effect = lower value
# Chain of Nicotinamide N-methyltransferase (Homo sapiens) (P40261 whole entry, looked up): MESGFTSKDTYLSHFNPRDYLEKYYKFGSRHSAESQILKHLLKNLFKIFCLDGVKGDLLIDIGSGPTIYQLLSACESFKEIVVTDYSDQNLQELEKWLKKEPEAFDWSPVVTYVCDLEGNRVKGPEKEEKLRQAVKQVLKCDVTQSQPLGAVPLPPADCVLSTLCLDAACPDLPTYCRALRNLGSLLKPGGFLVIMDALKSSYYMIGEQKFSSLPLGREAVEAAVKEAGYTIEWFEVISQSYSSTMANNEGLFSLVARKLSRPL
# [8] = molecular target: Phenylethanolamine N-methyltransferase (Homo sapiens) (UniProt P11086); assay: as above; conditions: MTase-Glo luminescence, SAH detection, recombinant enzyme; measured here: PNMT max response; stronger effect = lower value
# Chain of Phenylethanolamine N-methyltransferase (Homo sapiens) (P11086 whole entry, looked up): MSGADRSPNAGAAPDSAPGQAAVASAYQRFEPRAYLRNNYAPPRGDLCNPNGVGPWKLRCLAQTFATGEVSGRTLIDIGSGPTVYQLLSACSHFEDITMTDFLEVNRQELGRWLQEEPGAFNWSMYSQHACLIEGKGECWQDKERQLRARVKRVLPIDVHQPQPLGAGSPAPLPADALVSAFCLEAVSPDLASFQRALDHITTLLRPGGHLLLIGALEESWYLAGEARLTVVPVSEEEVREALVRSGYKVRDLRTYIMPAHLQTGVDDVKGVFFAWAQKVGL
# Potency means the concentration at half of the fitted maximal effect.
Compound,Potency [1],Potency [2],Potency [3],Potency [4],activity [5] [%],"activity change, negative = inhibition [6] [%]",activity [7] [%],activity [8] [%],Potency [6]
COc1ccc(NC(=O)c2ccc(C(=N)N(C)C)cc2)c(C(=O)Nc2ccc(Cl)cn2)c1,inactive,3.79 µM (active),inactive,inactive,,,,,
O=C(NCCO)c1cccc(-c2cc(Nc3ccc(OC(F)(F)F)cc3)ncn2)c1,23.9 µM (active),21.3 µM (active),18.3 µM (active),18.3 µM (active),,,,,
Cc1noc(C)c1-c1cc(O)cc(C(O)c2ccccc2)c1 (configuration not stated),16.9 µM (active),0.849 µM (active),0.916 µM (active),1.03 µM (active),,,,,
COc1cc2nc(C3CC3)nc(N3CCN(c4ccccc4OC)CC3)c2cc1OC,21.3 µM (active),13.5 µM (active),16.3 µM (active),12.9 µM (active),,,,,
Oc1cccc(C2NC(=S)Nc3cccc(F)c32)c1 (configuration not stated),7.56 µM (active),15.1 µM (active),3.65 µM (active),4.09 µM (active),,,,,
COC(C)(C)CCn1nc(Nc2c(C)cccc2C)c2cnc(Nc3ccc(OCCN4CCCC4)c(F)c3)nc21,15.1 µM (active),6.01 µM (active),103 nM (active) and 263 nM (active),163 nM (active) and 468 nM (active),-6.73,0,-23.2,-4.06,
O=S1(=O)CCN(Cc2cc(NCC3CCOCC3)c3[nH]c(-c4ccccc4)cc3c2)CC1,12 µM (active),3.38 µM (active),,10.3 µM (active),-4.1,-1.81,-6.86,-4.93,
Fc1ccc2c(CCNCc3cccc(OCC(F)(F)C(F)F)c3)c[nH]c2c1,0.0477 µM (active),9.52 µM (active),,,-0.052,0.441,-8.62,-13.2,
O=C(c1ccc(Cl)cc1)N1CCN(c2ccnc3cc(Cl)ccc23)CC1,8.49 µM (active),8.49 µM (active),,,-6.44,-4.09,-41.3,-10.9,
CC(C)c1ccc(NC(=O)c2cccs2)c(-c2nc3ccccc3[nH]c2=O)c1,13.5 µM (active),10.7 µM (active),,16.3 µM (active),,,,,
COc1nc2ccc(Br)cc2cc1[C@@H](c1ccccc1)[C@@](O)(CCN(C)C)c1cccc2ccccc12,7.56 µM (active),3.79 µM (active),,14.5 µM (active),,,,,
CCCNCCc1ccc(NS(=O)(=O)c2ccc(OC(F)(F)F)cc2)cc1,1.34 µM (active),8.49 µM (active),,14.5 µM (active),,,,,
CC[C@@H](Nc1c(Nc2cccc(C(=O)N(C)C)c2O)c(=O)c1=O)c1cc(C(C)C)co1,16.9 µM (active),5.35 µM (active),,16.3 µM (active),,,,,
Cc1cc(C)cc(-c2cnc3cc(Cl)c(-c4cccc(O)c4)cc3c2OCCCN)c1,7.56 µM (active),1.2 µM (active),,16.3 µM (active),-38.4,,-83.8,-37.3,42.9 µM (active)
CS(=O)(=O)Nc1ccc2oc3c(OC(F)F)ccc(C(=O)Nc4c(Cl)cncc4Cl)c3c2c1,12 µM (active),3.38 µM (active),,,-3.19,-1.02,-19.3,-4.54,
CCOC(=O)N1CCC(CN(Cc2ccc(Cl)cc2)Cc2ccc([N+](=O)[O-])s2)C1 (configuration not stated),3.01 µM (active),4.25 µM (active),,20.5 µM (active),-21.2,1.91,-5.08,-5.01,
CC(C)(C[C@@](O)(Cc1cc2ccncc2[nH]1)C(F)(F)F)c1cc(F)ccc1O,0.134 µM (active),0.301 µM (active),10.3 µM (active),0.163 µM (active),1.72,0,-1.53,-1.87,
